Measured values from PubChem BioAssay AID743445 (Broad Institute, 2014).
The campaign covered roughly 310,000 compounds. About 1,700 (0.55%) were called active. For the sample, actives were picked, then their nearest neighbours and some compounds at random. Unmarked numbers belong to inactive results. No stated cut-off is given here; in the data, active means inhibition above about 50%; inactive means the rest.

target: Histone-lysine N-methyltransferase NSD2 (Homo sapiens) (UniProt O96028); assay: NSD2 histone methyltransferase inhibitors, primary screen, biochemical, AlphaScreen, single concentration, set 2 (AID 743445); details: NSD2 peptide methylation, 120 min, at 12.5 µM, active compounds read high
Sequence (O96028 whole entry, looked up): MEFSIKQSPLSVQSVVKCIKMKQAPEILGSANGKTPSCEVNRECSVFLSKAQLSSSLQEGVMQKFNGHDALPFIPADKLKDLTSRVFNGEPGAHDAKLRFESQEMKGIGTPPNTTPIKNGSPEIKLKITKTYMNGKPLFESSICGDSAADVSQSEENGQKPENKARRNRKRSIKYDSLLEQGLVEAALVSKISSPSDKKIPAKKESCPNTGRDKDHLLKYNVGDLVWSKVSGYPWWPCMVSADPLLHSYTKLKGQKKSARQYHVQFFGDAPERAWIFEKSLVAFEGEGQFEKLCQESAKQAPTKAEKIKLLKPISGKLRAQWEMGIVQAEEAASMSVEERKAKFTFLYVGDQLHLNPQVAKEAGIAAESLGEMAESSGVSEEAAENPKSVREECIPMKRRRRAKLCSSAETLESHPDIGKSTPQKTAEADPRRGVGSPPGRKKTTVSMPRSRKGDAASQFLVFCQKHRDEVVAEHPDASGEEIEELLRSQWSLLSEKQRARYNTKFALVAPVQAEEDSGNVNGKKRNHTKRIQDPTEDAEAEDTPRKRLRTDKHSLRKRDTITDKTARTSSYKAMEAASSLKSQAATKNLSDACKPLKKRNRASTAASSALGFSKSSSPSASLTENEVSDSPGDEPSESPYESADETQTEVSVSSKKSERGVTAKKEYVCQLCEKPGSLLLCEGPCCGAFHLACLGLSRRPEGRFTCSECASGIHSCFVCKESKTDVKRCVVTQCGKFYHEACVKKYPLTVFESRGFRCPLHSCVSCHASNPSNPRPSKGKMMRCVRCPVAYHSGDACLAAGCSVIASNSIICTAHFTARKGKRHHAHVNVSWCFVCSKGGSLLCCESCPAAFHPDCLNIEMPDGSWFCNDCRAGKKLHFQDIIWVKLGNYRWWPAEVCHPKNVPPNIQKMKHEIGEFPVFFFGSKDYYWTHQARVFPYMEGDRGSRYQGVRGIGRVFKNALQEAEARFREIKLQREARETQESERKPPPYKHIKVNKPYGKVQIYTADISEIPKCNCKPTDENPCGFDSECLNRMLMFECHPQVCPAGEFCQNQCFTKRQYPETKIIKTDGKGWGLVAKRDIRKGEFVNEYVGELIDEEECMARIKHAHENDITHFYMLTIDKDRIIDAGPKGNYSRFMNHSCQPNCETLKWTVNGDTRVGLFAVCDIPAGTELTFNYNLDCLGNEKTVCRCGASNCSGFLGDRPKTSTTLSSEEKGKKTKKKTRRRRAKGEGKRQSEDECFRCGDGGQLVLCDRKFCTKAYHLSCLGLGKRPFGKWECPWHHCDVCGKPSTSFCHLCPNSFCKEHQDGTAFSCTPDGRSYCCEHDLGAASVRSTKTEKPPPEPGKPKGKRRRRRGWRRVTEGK

Row | SMILES | inhibition
1 | COc1ccc(-n2c(SCC(=O)Nc3ccc(C)c(Cl)c3)nc3ccccc3c2=O)cc1 | 5.51%
2 | Oc1ccc2ccccc2c1N=Nc1nccs1 | 34.1%
3 | CCN1CCN(CCNC(=O)c2ccc3c(c2)NC(=O)/C(=C\c2cccc(Cl)c2)S3)CC1 | 2.99%
4 | CCOc1ccc(-n2c(SCC(=O)Nc3cc(C)c(NC(=O)c4ccccc4)cc3OC)nnc2-c2cccc(Cl)c2)cc1 | 1.66%
5 | Cc1[nH][nH]c(=O)c1C(c1ccc(-c2ccc(Cl)cc2)o1)c1c(C)[nH][nH]c1=O | 105% (active)
6 | CCCOc1ccc(F)cc1-c1cc(C(=O)NCc2ccc(F)cc2)[nH]n1 | 19.4%
7 | COc1ccccc1/C=C1\SC(=O)N(CCC(=O)N(C)C2CCS(=O)(=O)C2)C1=O (stereo not given) | 2.59%
8 | O=C(CSc1nc2ccccc2n1Cc1ccccc1Cl)N/N=C\c1c[nH]c2ccccc12 | 3%
9 | Cc1cccc(N2C(=O)c3cccnc3C2=O)c1 | -1.99%
10 | O=C1C(Cl)=C(Oc2ccccc2)C(=O)c2ccccc21 | 101% (active)
11 | CN(CC(=O)Nc1ccc(F)cc1)C(=O)c1ccc(-c2ccc(Cl)cc2)o1 | -0.366%
12 | Cc1ccc(NC(=O)c2cc(C)nn2-c2ccccc2)c(C)c1 | -1.54%
13 | CCCCN(C=O)c1c(CC)nc2c(OCc3ccccc3C(=O)OC)cccn12 | 2.37%
14 | O=[N+]([O-])c1ccccc1Nc1ccc(O)cc1 | 81% (active)
15 | OC[C@@H]1CN(Cc2cccs2)C[C@H](n2cnc3c(NC4CCCC4)ncnc32)O1 | -1.52%
16 | Cc1ccc(Cn2cc(COC(=O)N(C)Cc3ccccc3)nn2)cc1 | -1.9%
17 | CCC1=[N+]([O-])C(C)(/C(C)=N\O)N(O)C1(C)C (stereo not given) | 96.5% (active)
18 | c1ccc(CNCc2ccc(CNCc3ccccc3)cc2)cc1 | 1.25%
19 | Cc1ccc(/C=N/NC(=O)c2cc3ccccc3cc2O)o1 | 50% (active)
20 | CCN(CC)c1ccc(NC(=O)c2ccc(Cl)nc2)cc1 | 2.22%
21 | COc1ccc(CCc2nc(-c3cccs3)no2)cc1 | -6.21%
22 | Cc1ccc(S(=O)(=O)N[C@H](CO)C(C)C)cc1 | -1.39%
23 | O=C(CSc1nnc(-c2ccccc2O)o1)NC1CCCCC1 | 55.7% (active)

Row | SMILES | inhibition
24 | Cc1cc(=O)[nH]c(N/N=C/c2ccc3c(c2)OCCO3)n1 | -3.07%
25 | C=CCc1cccc2cc(C(=O)Nc3ccc(NC(C)=O)cc3)c(=O)oc12 | 52.4% (active)
26 | COc1ccc(NC(=O)C2(C)Cc3c(-c4cccc(NC(C)=O)c4)ccnc3O2)cc1OC (stereo not given) | 1.97%
27 | NC(Cc1ccc(F)cc1)c1csc(Nc2nncc3ccccc23)n1 (stereo not given) | -3.48%
28 | O=C(CSc1nnc(-c2ccccc2)n1Cc1ccco1)Nc1ccccc1-c1ccccc1 | 6.7%
29 | CC1(C(=O)Nc2cccc(Oc3ccccc3)c2)CCN1Cc1ccccc1Cl (stereo not given) | -0.732%
30 | COCC(C)n1c(SCC(=O)NC2CCCCC2C)nc2ccccc2c1=O (stereo not given) | 52.7% (active)
31 | COc1cccc(CNC(=O)C2CCCN(c3nc4ccccc4o3)C2)c1OC (stereo not given) | 0.947%
32 | O=C(Cc1ccccc1)NC(=S)Nc1ccc(N2CCCCC2)cc1 | 0.281%
33 | CCc1nc2c(OCCOc3ccccc3)cccn2c1N(C)C(=O)c1cccs1 | -0.996%
34 | CC(=O)N1CCc2cc(S(=O)(=O)NCCC(=O)N3CCCC3)ccc21 | -3.38%
35 | OC(c1ccccc1)c1nc(-c2cnc3ccccc3c2)cs1 (stereo not given) | 2.58%
36 | COc1ccc(CSc2nnc(-c3cccc(C)c3)n2C)cc1 | 0.584%
37 | COc1ccc(CSc2nnc(SCC(=O)Nc3ccccc3C(F)(F)F)s2)cc1 | 0.831%
38 | CCN1CCCC1CNc1ncnc2c1[nH]c1ccc(F)cc12 (stereo not given) | 74.6% (active)
39 | Cc1ccc(-n2c(SCC(=O)Nc3cccc4ccccc34)nnc2-c2ccco2)cc1 | -0.2%
40 | O=C(Cn1c(=O)sc2ccccc21)Nc1ccc2c(c1)OCCO2 | 6.04%
41 | Oc1c(C=Nc2cccc3nsnc23)ccc2ccccc12 | 109% (active)
42 | Nn1c(SCC(=O)Nc2cccc3ccccc23)nnc1-c1cc(-c2ccc(F)cc2)n[nH]1 | 8.09%
43 | CC(=O)N(C1=C(Cl)C(=O)c2ccccc2C1=O)c1ccc(C(=O)O)cc1 | 142% (active)
44 | Cc1ccc(-n2c(SCC(=O)Nc3ccc(S(=O)(=O)Nc4nccs4)cc3)nnc2-c2ccncc2)cc1 | 6.51%
45 | CSc1ccc(CN2CCC2(C)C(=O)Nc2ccc(C)c(O)c2)cc1 (stereo not given) | -2.34%
46 | O=C(NNC(=O)c1ccc(Cl)nc1)c1ccc(Br)cc1 | 98.9% (active)

Row | SMILES | inhibition
47 | COc1ccc(S(=O)(=O)NCCCc2ccccc2)cc1 | -2.03%
48 | COc1ccc(-n2c(COc3ccccc3)nnc2SCC(=O)Nc2ccc3c(c2)OCO3)cc1 | -0.703%
49 | CC(NCc1ccco1)C(=O)N1CCCCC1 (stereo not given) | 0.508%
50 | Cc1cc(C)cc(C(=O)NCCN2CCOCC2)c1 | 4.87%
51 | COc1ccc(/C=N/Nc2cc(N3CCOCC3)nc(C)n2)c(OC)c1 | 7.29%
52 | O=S(=O)(Nc1ccc(C(O)(C(F)(F)F)C(F)(F)F)cc1)c1ccc(-c2ccccn2)s1 | 11.8%
53 | Cc1occc1-c1nnc(SCC(=O)NC2CCCCC2)o1 | 0.775%
54 | COc1ccc(OC)c(NC(=O)CCN2CCC(C)CC2)c1 | 0.958%
55 | CC(C)(C)CC(=O)Nc1nnc(SCC(=O)NCc2cccs2)s1 | 63.2% (active)
56 | CCOc1ccc(Cl)cc1-c1cc(C(=O)NCc2cccs2)[nH]n1 | 0.509%
57 | O=C(CNC(=O)C1COc2ccccc2O1)N/N=C/c1cc(Br)c(O)c(Br)c1 (stereo not given) | 26.9%
58 | N#Cc1ccc(CSc2nnc(-c3ccccn3)n2-c2ccc(Cl)cc2)cc1 | 3.24%
59 | Cc1nc2cc(NC(=O)NCc3ccccc3)ccc2o1 | -1.07%
60 | CCCCCCCCC(=O)NCCOc1ccccc1 | 1.73%
61 | O=C(NCc1ccc(Cl)cc1)C1CCCN(c2nc3ccccc3o2)C1 (stereo not given) | -10.7%
62 | Nc1[nH][nH]c(=O)c1N=Nc1ccc2c(c1)OCO2 | 4.47%
63 | O=C(Nc1ccc(N2CCOCC2)cc1)C1=COCCO1 | -0.182%
64 | Cc1cc(C)cc(N(CC(=O)NCCSCc2ccco2)S(C)(=O)=O)c1 | 7.95%
65 | O=c1[nH]c(CN2CCOCC2)nc2scc(-c3ccccc3)c12 | -2.17%
66 | CCOc1ccc(C(CC(=O)O)NC(=O)C23CC4CC(CC(C4)C2)C3)cc1OC (stereo not given) | 73.2% (active)
67 | Cc1nn(-c2ccccc2)c(Cl)c1/C=C/C(=O)c1ccc(O)cc1 | -0.695%
68 | COc1ccc(-c2cc(-c3nnc(SCc4ccc([N+](=O)[O-])cc4)n3N)[nH]n2)cc1 | -2.18%
69 | COc1ccc(OC)c(-c2csc(NC(=O)COC(=O)C3CC3)n2)c1 | -2.87%

Row | SMILES | inhibition
70 | O=C(CSc1nnc(COc2ccccc2)n1Cc1ccco1)c1ccc2ccccc2c1 | 0.338%
71 | O=C(O)c1ccccc1N=N/C(=N/Nc1cc(S(=O)(=O)O)ccc1O)c1ccccc1 | 70.7% (active)
72 | COC(=O)/C=C/C(=O)NCc1ccco1 | 0.685%
73 | CCN1CCCC1CNC(=O)c1cc2cc(OC)c(OC)cc2[nH]1 (stereo not given) | 17.7%
74 | CCOc1ccc(/C=C/C(=O)OCC(=O)c2ccccc2OC)cc1OC | -0.606%
75 | CC(=O)Nc1ccc(S(=O)(=O)N2CCSCC2)cc1 | -0.875%
76 | COC(=O)CNC(=O)c1ccccc1[N+](=O)[O-] | 0.597%
77 | Cc1[nH][nH]c(=O)c1C(c1ccc2c(c1)OCO2)c1c(C)[nH][nH]c1=O | 84.4% (active)
78 | CCOC(=O)c1c(C)[nH]c(C(=O)NCCN2CCOCC2)c1C | 74.8% (active)
79 | CC(=O)Nc1ccc(S(=O)(=O)Nc2ccc(N3CCCCC3)cc2)cc1 | 11.4%
80 | CCOC(=O)[C@]12CCCC=C1N(CCC1=CCCCC1)C(=O)[C@H](CC(=O)NCCCCc1ccccc1)C2 | 1.69%
81 | O=C(CN1CCOCC1)N/N=C/c1ccc(-c2ccc(Br)cc2)o1 | 4.03%
82 | COc1cccc2cc(/C(C)=N/NC(=O)c3ccco3)oc12 | -1.2%
83 | CCc1ccccc1NC(=O)CSc1nnc(-c2cccs2)o1 | 3.02%
84 | CCOC(=O)C1=C(C)NC2=C(C(=O)CC(C)(C)C2)C1c1ccc2c(c1)OCO2 (stereo not given) | 15.9%
85 | Cc1occc1C(=O)N/N=C/c1ccc(-c2cccc([N+](=O)[O-])c2)o1 | 1.62%
86 | O=C(CSc1nnnn1-c1ccccc1)NCc1ccco1 | -2.53%
87 | CC(=O)NC(c1ccccc1)c1nc(-c2cccc(C(C)C)c2)cs1 (stereo not given) | 3.74%
88 | CC(C)(C)CC(=O)Nc1nc(C(N)Cc2ccc(C(F)(F)F)cc2)cs1 (stereo not given) | 14%
89 | COc1cc(C(=S)NC2CCCCC2)ccc1O | 6.51%
90 | COc1ccc(-n2c(SCC(=O)Nc3ccc4c(c3)OCCO4)nnc2-c2ccc(Cl)cc2)cc1 | 3.06%
